Source: PubChem BioAssay (University of Kansas High Throughput Screening Laboratory)
This is a sample that favours compounds with a hit; in the whole collection about 3.6% have one here.
Pf apPOL block – Pf-apPOL DNA polymerase inhibition | Recombinant Pf-apPOL, molecular beacon fluorescence, 1.5 h | inhibition, % at 10 µM | actives 0.25% (n = 210,000) | AID 1794808
mHTT CaM bind – disrupts binding of mutant huntingtin to calmodulin; P42858; AlphaScreen His-mHTT/GST-CaM binding, luminescence; inhibition, % at 15 µM; actives 3.6% (n = 190,000); AID 1671202;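 note: 0% = both proteins with DMSO and 100% = one protein alone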
An asterisk follows results filed as active; / = no result given; ! = a repeat was not active. Cut-off read from the data, not from the text of the source: active = inhibition above about 50%; inactive = the rest.

SMILES	Pf apPOL block	mHTT CaM bind
CCN(CC)Cc1c(O)ccc2c1OC(=Cc1cccc(Cl)c1)C2=O	-2	53*
CC[C@@H]1C(c2cccc(C)c2)=NN(c2ccc(Br)cc2)[C@H]1C(=O)N1CCOC1=O	2	66*
Cc1ccc(N2COc3cc4c(cc3C2)OCO4)cc1	-5	14
COC(=O)C(C)NC(=O)N1CCC2(CC1)Nc1ccccc1-n1cccc12 (centres undefined)	3	55*
Cc1ccc(O)c(N=Cc2ccc(Br)c([N+](=O)[O-])c2)c1	-11	58*
O=C(Cc1c(C(=O)O)[nH]c2ccc(Cl)cc12)Nc1ccc(Cl)cn1	-6	2
CCCCNC(=O)c1cnn2c(C)c(Cc3cc(C)ccc3C)c(C)nc12	0	11
O=C(Nc1cc(F)cc(F)c1)C1CCc2sc(C(=O)N3CCCC3)cc2C1 (centres undefined)	-1	5
Cc1cc(S(=O)(=O)n2c(C)nc3ccccc32)ccc1Cl	-8	-6
Nc1ccccc1-c1nnc(SCc2ccccc2)[nH]c1=O	4	2
CC(C)c1nncn1C1CCN(C(=O)c2ccc(C#N)cc2)C1 (centres undefined)	0	1
Cc1cccc(N2CCN(Cc3cccs3)CC2)c1C	6	-10
COc1ccc(-c2nnc3sc(-c4ccc(F)cc4)nn23)cc1	8	23
CCN1c2cc(C)ccc2-n2cccc2C12CCN(C(=O)Nc1cccc(C)c1)CC2	5	66*
CC(C)(C)c1ccc(OCCCSC#N)cc1	-5	-106
Cc1cc(C)n(-c2cc(NCCNC(=O)C3CCCO3)ncn2)n1 (centres undefined)	-2	-1
CCOC(=O)c1ccc(NC(=O)c2ccccc2-c2ccccc2C(=O)O)cc1	0	-13
Cc1ccc(-c2nc(N3CCC(C(N)=O)(N4CCCCC4)CC3)c3ccccc3n2)cc1	-3	53*
O=C(c1ccccc1)N1CCC(CCNS(=O)(=O)c2cc(F)ccc2F)CC1	-3	49
Clc1cccc(C2Oc3ccccc3C3CC(c4ccccc4)=NN32)c1Cl (centres undefined)	/	-9
COc1ccc(Nc2nc(N)nc(CN3CCN(c4ccccc4)CC3)n2)cc1	-4	54*
CCCCOc1ccc(C2=N/C(=C\c3cccc(OC)c3)C(=O)O2)cc1	0	-1
Cn1nc([N+](=O)[O-])nc1Sc1cccc2cccnc12	-18	66*
CC(=O)N1CCC(n2c(C)nc(C(=O)Nc3ccc4c(c3)OCCO4)c2C)CC1	1	33
Oc1ccc2ccccc2c1CN1CCCCC1	-1	/
SMILES	Pf apPOL block	mHTT CaM bind
O=C(O)CCNCc1ccccc1	-2	-2
CC1=NN(c2ccc(Cl)c(Cl)c2)C(=O)/C1=C/c1ccc(N(C)C)cc1	1	44
O=C(CN1CCOCC1)N1N=C(c2ccccc2Cl)CC1c1ccccc1Cl (centres undefined)	-3	100*
COc1cc(OC)cc(C(=O)Nc2nc(-c3ccccn3)cs2)c1	-6	100*
Cc1ccccc1NC(=O)N1CCc2cn(C)c3cccc(c23)C1	-6	16
Cc1cccc(NC(NC(=O)c2ccc([N+](=O)[O-])cc2)C(Cl)(Cl)Cl)c1 (centres undefined)	-1	76*
O=C(Nc1ccc2c(c1)OCO2)C1CCN(c2cc(N3CCCCC3)ncn2)CC1	-4	56*
CC(CNc1cc(Cl)ccc1[N+](=O)[O-])Oc1nonc1-c1ccccc1 (centres undefined)	-4	25
CCOC(=O)c1c(-c2ccccc2)oc2c1cc(OC(=O)c1ccccc1OC)c1ccccc12	2	-8
CNC(=O)Nc1ccc(C2(C(=O)N3CCN(c4ccccc4)CC3)CCC2)cc1	1	11
COc1ccc(CNC(=O)c2cc3c(n2C)CCN(Cc2ccccc2)C3)cc1	-2	38
O=C(O)c1cccc(Oc2ccc([N+](=O)[O-])cc2C(F)(F)F)c1	-6	1
Cc1cccc(N2CCN(C/C=C/c3ccccc3[N+](=O)[O-])CC2)c1C	-6	66*
CC(C)CC(=O)N1CCN(CC2CC=CCC2)CC1 (centres undefined)	91*	4
COc1ccc(C2C(C(=O)N(C)c3ccc(Cl)cc3)CC(=O)N2c2ccc(OC)cc2)cc1 (centres undefined)	-2	87*
CN(C)c1ccc(NC(=O)c2cc3ccccc3o2)cc1	-4	60*
CC(=O)Nc1cc(N=Cc2ccccc2F)c(Cl)cc1Cl	-3	-5
CCC1(C)CC(CCNCc2ccc(OC)c(OC)c2)(c2ccccc2OC)CCO1 (centres undefined)	-11	12
CC(=O)N1CC(C(=O)NCCc2ccccn2)CCC1c1ccc(F)c(C)c1 (centres undefined)	-5	6
CCc1c(C2CCN(C(=O)c3sccc3C)CC2)noc1N	-2	-5
OC(C#Cc1ccccc1)c1ccco1 (centres undefined)	70*	100*
O=C(NCCOc1ccccc1-c1ccccc1)c1ccco1	-1	0
Cc1ccc(C(=O)Sc2nc(C)cc(C)n2)cc1	0	71*
OCc1cc(F)c(F)cc1Cl	/	-6
COc1cccc(C2Sc3ccccc3NC3=C2C(=O)c2ccccc23)c1 (centres undefined)	-93	76*
SMILES	Pf apPOL block	mHTT CaM bind
O=C(CSc1ccccc1)Nc1cc(Cl)c(Cl)cc1Cl	-8	-20
O=C1c2ccccc2C(=O)c2c1oc1c3c(ccc21)OCN(Cc1ccccn1)C3	-6	100*
O=C1Nc2ccccc2C12OCC(CO)([N+](=O)[O-])CO2 (centres undefined)	-6	0
O=C(NCC(c1ccsc1)N1CCCCCC1)C(=O)Nc1ccc2c(c1)OCCO2 (centres undefined)	-6	-18
CC(C)n1c(C2CCN(C(=O)c3c(F)cccc3F)C2)nc2ccncc21 (centres undefined)	4	3
O=C(CSc1nn2c(SCC(=O)c3cccs3)nnc2s1)c1cccs1	5	17
Cc1ccccc1OCCSc1nc2ccccc2n1CC(=O)N1CCOCC1	-9	6
O=C(c1ccc(Cl)cc1)N1CCC(CCOc2ccncc2)CC1	-5	7
CCN1C=C(C(=O)OCc2cc(F)cc(F)c2)C(C)=NS1(=O)=O	1	-3
Nc1ccc2cc(Br)c3ccccc3c2c1	/	59*
O=C1CN(C(=O)c2ccc(F)cc2)C(c2ccc(F)cc2)c2cc(Br)ccc2N1 (centres undefined)	-3	35
CCCCC(=O)NC(c1cccc([N+](=O)[O-])c1)c1ccc2cccnc2c1O (centres undefined)	-7	100*
COc1cccc(-c2noc(C3CCCN3C(=O)Nc3ccc(F)c(Cl)c3)n2)c1 (centres undefined)	-1	58*
COc1ccccc1CN1CCC(C(=O)NCCc2ccccc2)CC1	-4	-8
CC1CCCN(S(=O)(=O)c2ccc(Cl)cc2)C1 (centres undefined)	-4	-14
Cc1ccc(C2CC(C(F)(F)F)n3nc(C(=O)N4CCN(c5ccccc5)CC4)cc3N2)cc1 (centres undefined)	-11	90*
CC(C)CC1C(=O)N(Cc2cn(CCC3OCCO3)nn2)CCS(=O)(=O)N1Cc1ccc(-c2cccc(N(C)C)c2)cc1 (centres undefined)	2	72*
COc1cc(/C=C2\C(=O)ON=C2C)ccc1OCc1ccccc1Cl	0	-8
CCn1c(SC)nnc1-c1nn(C)c2c1CN(C(=O)c1cc(OC)cc(OC)c1)CC2	-21	12
